Source: PubChem
An excerpt weighted towards active compounds, which were near 2.4% of everything screened.
Rango release inh = qHTS Assay for Inhibitors of RanGTP induced Rango (Ran-regulated importin-beta cargo) - Importin beta complex dissociation; AID 540253, 2011; Snurportin-1 (Homo sapiens) + GTP-binding nuclear protein Ran (Homo sapiens) + Importin …; Biochemical FRET Rango-importin beta, RanGTP-induced dissociation; Potency, µM (highest dose often 46.1 µM); 0.071% of 340,000 active; further: nearly all actives have a fitted effect of over 45% in size
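Compounds sat 5 min at room temperature with 0.1 uM Rango biosensor plus 0.25 uM importin beta, then FRET pre-read. RanGTP-RCC1 (0.6 uM Ran, 2mM GTP, 0.2 uM RCC1) added for 45 min, and the CFP/YFP post-read measured blocked complex dissociation.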
ClpP mod = qHTS Assay for Activators of ClpP; purified B. subtilis ClpP, FRET peptide cleavage, 20 min; Potency, µM (titrated, usually from 57.5 µM); 1.9% of 340,000 active; active means well fitted falling curve with a large enough effect; inconclusive means small, poorly fitted or top-dose-only effect; inactive means no such curve, though single readings can be large or run the other way; further: the source files actives as falling curves though it sought activators and does not explain the sign; nearly all actives have a fitted effect of over 65% in size
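FRET quenching reversal measured ClpP activation: 10 microg/mL B. subtilis ClpP at pH 8 with the FRET-FV decapeptide, read at 430 nm after 320 nm excitation. The 20-min minus 0-min signal was scaled between DMSO/no-enzyme wells and ADEP (5.8 microM final).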
PTAP TSG101 blk = qHTS Assay for Iinhibitors of HIV-1 Budding by Blocking the Interaction of PTAP/TSG101. Fluorescence polarization, FITC-PTAP peptide / Tsg101 binding. Potency, µM (series often up to 115 µM), actives largely listed as inhibitors. 340,000 tested, under 10 active; active means well fitted inhibition curve with a large enough effect in the main read-out, with a control signal flat, not every such curve was filed as active; inconclusive means small, poorly fitted or top-dose-only effect, or effect the other way, or a change in a side signal; inactive means no such curve, though single readings can be large or run the other way
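Tsg101 binding domain (10 uM final) was mixed with compound and a FITC-labeled PTAP peptide (50 nM final) in HEPES pH 7.5 buffer with NaCl, Tween 20, EDTA and TCEP; fluorescence polarization was read after 20 min at r.t.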
Rango-impB inh = qHTS Assay for Inhibitors of Rango (Ran-regulated importin-beta cargo) - Importin beta complex formation | Importin subunit beta-1 (Homo sapiens), Q14974 | Rango CFP/YFP FRET sensor + importin beta, 45 min | Potency, µM (series often up to 92.2 µM) | 0.031% of 340,000 active | AID 540263, 2011; further: nearly all actives have a fitted effect of over 15% in size
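FRET biosensor (snurportin 1 IBB flanked by EYFP and cerulean), 50 nM, with compound 5 min, then 0.125 microM importin beta in PBS, 1 mM DTT, 0.02% Tween-20, 0.1% BSA. CFP/YFP ratio read after 45 min at room temperature; pre-read flags interference.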
TDP1 inh = qHTS Assay for Inhibitors of Tyrosyl-DNA Phosphodiesterase (TDP1). recombinant TDP1, AlphaScreen DNA substrate cleavage. Potency, µM (titrated, usually from 130 µM), usual class: inhibitors. 0.28% of 350,000 active. AID 485290, 2010; active means well fitted curve in the direction sought with a large enough effect; inconclusive means small, poorly fitted or top-dose-only effect, or another doubt; inactive means no such curve, though single readings can be large; an effect the other way counts as inactive or inconclusive; further: nearly all actives have a fitted effect of over 40% in size
Target sequence (Q9NUW8 whole entry, looked up): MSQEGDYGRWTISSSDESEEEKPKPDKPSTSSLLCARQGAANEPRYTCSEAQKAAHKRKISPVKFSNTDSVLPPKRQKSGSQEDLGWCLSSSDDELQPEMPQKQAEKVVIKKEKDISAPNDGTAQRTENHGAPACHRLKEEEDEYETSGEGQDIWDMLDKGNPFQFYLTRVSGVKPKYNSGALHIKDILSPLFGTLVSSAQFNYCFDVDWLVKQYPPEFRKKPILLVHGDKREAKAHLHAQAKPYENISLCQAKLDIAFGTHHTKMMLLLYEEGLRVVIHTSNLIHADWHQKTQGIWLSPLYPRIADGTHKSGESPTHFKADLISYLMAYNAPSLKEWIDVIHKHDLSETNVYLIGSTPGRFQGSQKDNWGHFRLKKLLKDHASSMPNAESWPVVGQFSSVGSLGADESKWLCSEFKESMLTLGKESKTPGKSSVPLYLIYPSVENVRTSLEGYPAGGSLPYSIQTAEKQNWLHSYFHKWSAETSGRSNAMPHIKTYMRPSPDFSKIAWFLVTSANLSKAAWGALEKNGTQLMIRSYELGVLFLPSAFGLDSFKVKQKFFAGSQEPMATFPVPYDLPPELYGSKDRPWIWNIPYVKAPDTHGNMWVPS
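AlphaScreen read-out: signal falls as enzyme removes the 3' tyrosine-FITC from a 5'-biotinylated DNA oligo (15 nM, 5 min, RT). Enzyme was E. coli-made recombinant Tdp1 at 1 nM, exposed to compound for 15 min beforehand; beads 10 ug/ml, 10 min.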
12-LOX inh = Primary qHTS assay for inhibitors of human arachidonate 12S-lipoxygenase (ALOX12): Round 2; Potency, µM (titrated, usually from 108 µM), actives largely listed as inhibitors; 1.1% of 580,000 active; purified 12hLO, xylenol orange hydroperoxide absorbance; Polyunsaturated fatty acid lipoxygenase ALOX12 (Homo sapiens), P18054; active means well fitted curve in the direction sought with a large enough effect; inconclusive means small, poorly fitted or top-dose-only effect, or another doubt; inactive means no such curve, though single readings can be large; an effect the other way counts as inactive or inconclusive
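Purified human 12hLO (150 nM final) in 25 mM Hepes, 0.01% Triton X-100, pH 7.0 was preincubated 15 min at room temperature with compound. Then 40 uM arachidonic acid was added, 30 min. Hydroperoxide was read by Fe-XO absorbance ratio 573/405 nm.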
Large screens that a line does not name were inactive. Unless noted, the call rests on the fitted dose curve.

O=C(CN1C(=O)/C(=C/c2ccco2)SC1=S)Nc1ccc(O)c(C(=O)O)c1	12-LOX inh inconclusive
CCOc1ccc(-c2nc(C#N)c(NCC(C)C)o2)cc1	ClpP mod 40µM, 12-LOX inh inconclusive
O=S(=O)(O)c1ccc2c(N=Nc3ccc(S(=O)(=O)O)c4ccccc34)c(O)c(S(=O)(=O)O)cc2c1	TDP1 inh inconclusive (no result: Rango release inh, PTAP TSG101 blk, Rango-impB inh, 12-LOX inh)
Cc1ccc(NC(=S)NCCSc2ccc(Cl)cc2)cc1	12-LOX inh 40µM (no result: ClpP mod)
COC(=O)c1ccc2nc(NC(=O)C(C)C)sc2c1	none (no result: ClpP mod)
COc1ccc(CNC(=O)COC(=O)c2cc(-c3ccc(Cl)s3)nc3ccccc23)cc1	Rango release inh inconclusive, ClpP mod 25µM, Rango-impB inh inconclusive
O=C(/C=C/c1cccc(O)c1)c1ccc(F)cc1	12-LOX inh 45µM (no result: Rango release inh, ClpP mod, PTAP TSG101 blk, Rango-impB inh, TDP1 inh)
COC(=O)Cc1ccc(NC(=S)NCCSc2ccc(C)cc2)cc1	12-LOX inh 45µM
Cc1cnc(CNc2ccnc(-c3ccc(C(=O)N(C)C)cc3)n2)cn1	12-LOX inh 35µM (no result: Rango release inh, ClpP mod, PTAP TSG101 blk, Rango-impB inh, TDP1 inh)
O=C1c2cccc3cccc(c23)N1Cc1ccc(F)cc1	Rango release inh inconclusive, Rango-impB inh inconclusive (no result: ClpP mod)
C(=Nc1ccc(Nc2ccccc2)cc1)c1ccc2ccccc2c1	ClpP mod 14.1µM (no result: 12-LOX inh)
C=C(Cl)COc1ccc2c(CCCC)cc(=O)oc2c1	Rango release inh inconclusive, ClpP mod 28µM
CN(C)c1ccc(C=Nc2ccccc2)cc1	none
COc1ccc(C(=O)Oc2ccc(Br)cc2)cc1OC	none (no result: Rango release inh, ClpP mod, PTAP TSG101 blk, Rango-impB inh, TDP1 inh)
Oc1ccc(/C=N/N=C/c2ccc(O)c(O)c2)cc1O	Rango-impB inh inconclusive, 12-LOX inh 1.12µM (no result: ClpP mod, TDP1 inh)
CCCCCC(=O)N1CC[C@@H](CC(=O)O)[C@@H](CC)C1	none (no result: Rango release inh, ClpP mod, PTAP TSG101 blk, Rango-impB inh, TDP1 inh)
O=C(Cn1nnc(-c2ccc(F)cc2)n1)c1ccc2c(c1)CCCC2	none (no result: Rango release inh, ClpP mod, PTAP TSG101 blk, Rango-impB inh, TDP1 inh)
O=C1CCCC(O)=C1Sc1cc(Cl)c(Cl)cc1Cl	12-LOX inh 40µM (no result: TDP1 inh)
CNC(=O)NC(=O)C(C)Sc1cc(C)c2cccc(C)c2n1 (stereo not drawn)	none (no result: Rango release inh, ClpP mod, PTAP TSG101 blk, Rango-impB inh, TDP1 inh)
CC1CCN(C2(O)C(=O)Nc3ccc(Cl)cc32)CC1 (stereo not drawn)	ClpP mod 13µM (no result: TDP1 inh)
O=C1Nc2ccc(-c3ccsc3)cc2C(=O)N2C[C@H](O)C[C@@H]12	none (no result: Rango release inh, ClpP mod, PTAP TSG101 blk, Rango-impB inh, TDP1 inh)
Cc1ccc(Nc2nc(NCC3CC3)nc3ccsc23)c(C)c1	12-LOX inh 40µM (no result: Rango release inh, PTAP TSG101 blk, Rango-impB inh, TDP1 inh)
CCC(C)Sc1cccc(-c2nc3ccc(Cl)cn3c2NCc2ccccc2)c1 (stereo not drawn)	Rango release inh inconclusive, ClpP mod 25µM, Rango-impB inh inconclusive (no result: 12-LOX inh)
O=C(COc1ccc2c(-c3ccccc3)cc(=O)oc2c1)NCCCN1CCOCC1	none
COc1cccc(-n2c(=O)c3sc4ccccc4c3n(CC(=O)Nc3cccc(Cl)c3)c2=O)c1	none (no result: Rango release inh, PTAP TSG101 blk, Rango-impB inh)
CC1=C(C(N)=O)C(c2cccnc2)n2nc(-c3cccc(C)c3)nc2N1 (stereo not drawn)	ClpP mod 32µM
Cc1ccc(S(=O)(=O)NCC(c2ccc3c(c2)OCO3)N2CCOCC2)cc1 (stereo not drawn)	ClpP mod 28µM
Cc1cc(OC(=O)c2ccccc2[N+](=O)[O-])c([N+](=O)[O-])c(=O)[nH]1	12-LOX inh inconclusive (no result: TDP1 inh)
COc1ccc(C2SCc3cc(C)c(C)cc3CS2)cc1	none (no result: Rango release inh, ClpP mod, PTAP TSG101 blk, Rango-impB inh, TDP1 inh)
Cc1cc(=O)n(CC(=O)Nc2ccccc2F)c(-c2ccc(F)cc2)n1	none (no result: Rango release inh, ClpP mod, PTAP TSG101 blk, Rango-impB inh, TDP1 inh)
CC(C)CN1CCN(c2ncncc2-c2nc(-c3ccccc3)no2)CC1	none (no result: Rango release inh, ClpP mod, PTAP TSG101 blk, Rango-impB inh, TDP1 inh)
Cc1[nH]nc2c1C(c1ccc(N(C)C)cc1)C1=C(CC(C)(C)CC1=O)N2 (stereo not drawn)	none (no result: ClpP mod)
CCOc1cc(/C=C/C(=O)O)cc(Cl)c1OC	none (no result: Rango release inh, ClpP mod, PTAP TSG101 blk, Rango-impB inh, TDP1 inh)
Cc1nc2ccc(C(=O)O)cc2c2c1CC(C)S2 (stereo not drawn)	TDP1 inh 20µM
